Test results reported in PubChem BioAssay (Tox21).
Records with an inconclusive call do not appear. Active and inactive are the calls of the source. Unless noted, calls come from the whole dose curve; as a rule, active = well fitted curve in the direction sought with a large enough effect in the repeat runs; inconclusive = weak or mixed curves; inactive = no such curve, though single readings can be large; an effect the other way counts as inactive or inconclusive.

Legend:
[1] = molecular target: Retinoic acid receptor RXR-alpha (Homo sapiens) (UniProt P19793); assay: qHTS assay to identify small molecule agonists of the RXR signaling pathway (AID 1159527; calls by dose curve; note: nearly all actives have a fitted effect of over 35% in size; note: potency is the fitted concentration of half-maximal effect)
Sequence of Retinoic acid receptor RXR-alpha (Homo sapiens) (P19793 whole entry, looked up): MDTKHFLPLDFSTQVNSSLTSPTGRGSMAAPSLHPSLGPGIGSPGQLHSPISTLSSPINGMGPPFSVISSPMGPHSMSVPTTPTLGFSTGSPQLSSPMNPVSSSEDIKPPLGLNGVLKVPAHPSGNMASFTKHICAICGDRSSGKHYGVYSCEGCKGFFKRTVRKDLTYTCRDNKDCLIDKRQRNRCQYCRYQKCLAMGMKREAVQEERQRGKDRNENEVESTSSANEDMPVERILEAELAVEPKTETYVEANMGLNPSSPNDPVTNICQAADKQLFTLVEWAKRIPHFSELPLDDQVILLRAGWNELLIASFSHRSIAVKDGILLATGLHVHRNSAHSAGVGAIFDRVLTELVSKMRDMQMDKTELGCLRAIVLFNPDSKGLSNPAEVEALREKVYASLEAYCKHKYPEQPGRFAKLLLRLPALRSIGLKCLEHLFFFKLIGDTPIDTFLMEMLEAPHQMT
Procedure, shortened: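 Fluorescence ratio readout (460 vs 530 nm) from GeneBLAzer RXR-alpha HEK 293T cells after 16 hr compound treatment; cells seeded 5 hr beforehand in low-serum, charcoal-stripped medium.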

[2] = qHTS assay to identify small molecule agonists of the RXR signaling pathway - cell viability counter screen (AID 1159529);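 note: HEK 293T cells carrying an RXR-alpha UAS beta-lactamase reporter; series mostly up to about 77 µM; nearly all actives have a fitted effect of over 50% in size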
Procedure, shortened: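 Viability read-out for the RXR-alpha agonist qHTS: luminescent CellTiter-Glo signal after 30 min at RT. HEK 293T bla reporter cells, 2% charcoal-stripped FBS, 16 hr compound incubation; tetraoctyl ammonium bromide as cytotoxic control.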

[3] = qHTS assay to identify small molecule antagonists of the retinoid acid receptor (RAR) signaling pathway - cell viability counter screen (AID 1159551); note: nearly all actives have a fitted effect of over 35% in size
Procedure, shortened: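 Seed C3RL4 cells; next day add compound, then retinol to 1 uM final; incubate 6 h at 37 C; add CellTiter-Glo; read luminescence after 30 min at RT.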

[4] = qHTS assay to identify small molecule antagonists of the retinoic acid receptor (RAR) signaling pathway (AID 1159552; note: nearly all actives have a fitted effect of over 50% in size)
Procedure, shortened: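 Using a RARE-driven luciferase construct in C3RL4 cells, retinol at 1 uM final provided the agonist stimulus while compounds were co-applied. After 6 hours at 37 C, luminescence was recorded to flag inhibitors of retinol signaling.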

[5] = qHTS assay to identify small molecule agonists of the retinoic acid receptor (RAR) signaling pathway (AID 1159553)
Procedure, shortened: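 Activation of retinol signaling was monitored via a RARE luciferase reporter in C3RL4 cells. After 6 hr compound treatment at 37 C, detection reagent was added for 30 min at room temperature before luminescence reading.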

[6] = qHTS assay to identify small molecule antagonists of the estrogen related receptor (ERR) signaling pathway from Tox21 library - cell viability counter screen (AID 1224834); note: nearly all actives have a fitted effect of over 30% in size
Procedure, shortened: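 CellTiter-Fluor fluorescence measured; ERR cells; 17.5 h compound incubation at 37 C; 30 min reagent step.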

[7] = molecular target: Luciferin 4-monooxygenase (Photinus pyralis) (UniProt P08659); assay: qHTS assay to identify small molecule inhibitors of firefly luciferase (AID 1224835); note: series mostly up to about 120 µM; nearly all actives have a fitted effect of over 25% in size
Sequence of Luciferin 4-monooxygenase (Photinus pyralis) (P08659 whole entry, looked up): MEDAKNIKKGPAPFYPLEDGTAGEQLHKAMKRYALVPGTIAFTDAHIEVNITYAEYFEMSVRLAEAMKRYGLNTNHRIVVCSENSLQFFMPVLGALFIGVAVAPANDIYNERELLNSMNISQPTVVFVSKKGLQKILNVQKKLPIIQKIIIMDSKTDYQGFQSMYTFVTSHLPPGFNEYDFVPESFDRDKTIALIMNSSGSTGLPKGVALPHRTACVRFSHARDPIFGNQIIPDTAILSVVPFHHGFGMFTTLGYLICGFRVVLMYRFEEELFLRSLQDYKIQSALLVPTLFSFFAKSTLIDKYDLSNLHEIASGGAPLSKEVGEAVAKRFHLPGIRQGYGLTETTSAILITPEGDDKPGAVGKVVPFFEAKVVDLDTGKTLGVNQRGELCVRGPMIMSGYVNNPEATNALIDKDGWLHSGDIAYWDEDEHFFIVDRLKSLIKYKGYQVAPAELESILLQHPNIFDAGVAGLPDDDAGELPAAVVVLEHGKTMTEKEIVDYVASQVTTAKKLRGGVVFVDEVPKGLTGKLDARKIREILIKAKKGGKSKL
Procedure, shortened: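 Inhibition of purified Photinus luciferase is measured by luminescence. Substrate levels (D-luciferin, ATP) sit at their KM values. Each compound is tested in a concentration series.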

[8] = qHTS assay to identify small molecule agonists of the constitutive androstane receptor (CAR) signaling pathway - cell viability counter screen (AID 1224836); note: series mostly up to about 92 µM; nearly all actives have a fitted effect of over 45% in size
Procedure, shortened: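 Multiplexed viability check: HepG2-CYP2B6-hCAR cells, 15-point compound dosing, 0.75 uM PK11195 final, 23 h at 37 C, CellTiter-Fluor fluorescence.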

[9] = qHTS assay to identify small molecule antagonists of the constitutive androstane receptor (CAR) signaling pathway - cell viability counter screen (AID 1224837); note: series mostly up to about 92 µM; nearly all actives have a fitted effect of over 45% in size
Procedure, shortened: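 Using CellTiter-Fluor, viability is scored in HepG2 cells stably carrying hCAR and a 2.2kb CYP2B6 reporter after 23 hr compound exposure across 15 concentrations, with CITCO present at 50 nM.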

[10] = qHTS assay to identify small molecule antagonists of the estrogen related receptor signaling pathway with the pleiotropic PPARgamma coactivator (PGC) from Tox21 10K library - cell viability counter screen (AID 1224840; active = well fitted cell-killing curve with a large enough effect in the repeat runs, not every such curve was filed as active; note: nearly all actives have a fitted effect of over 40% in size)
Procedure, shortened: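 Here the PGC/ERR cells serve as a cytotoxicity control: they are exposed to compounds for 17.5 hours at 37 C, and live-cell signal is quantified using CellTiter-Fluor fluorescence.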

[11] = molecular target: Nuclear receptor subfamily 1 group I member 3 (Homo sapiens) (UniProt Q14994); assay: qHTS assay to identify small molecule antagonists of the constitutive androstane receptor (CAR) signaling pathway (AID 1224838);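 note: HepG2 cells stably expressing hCAR with CYP2B6 luciferase reporter stimulated by CITCO; nearly all actives have a fitted effect of over 40% in size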
Sequence of Nuclear receptor subfamily 1 group I member 3 (Homo sapiens) (Q14994 whole entry, looked up): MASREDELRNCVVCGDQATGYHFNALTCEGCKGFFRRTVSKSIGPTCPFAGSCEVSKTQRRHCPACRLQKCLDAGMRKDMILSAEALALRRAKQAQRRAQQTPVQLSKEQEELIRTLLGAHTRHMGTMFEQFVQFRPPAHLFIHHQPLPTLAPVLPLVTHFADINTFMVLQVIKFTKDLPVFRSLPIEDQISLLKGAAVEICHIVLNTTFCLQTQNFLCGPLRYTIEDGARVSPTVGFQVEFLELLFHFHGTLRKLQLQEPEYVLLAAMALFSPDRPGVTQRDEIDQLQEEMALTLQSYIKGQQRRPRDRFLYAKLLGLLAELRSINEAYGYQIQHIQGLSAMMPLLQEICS
Procedure, shortened: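 Reporter luminescence was quantified after 24 h exposure of hCAR/CYP2B6-2.2kb double-stable HepG2 cells to compounds at 15 concentrations in the presence of 50 nM CITCO final.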

[12] = qHTS assay to identify small molecule antagonists of the estrogen related receptor signaling pathway with the pleiotropic PPARgamma coactivator (PGC) from Tox21 10K library (AID 1224841; call rule not given here; note: series mostly up to about 92 µM; actives are mostly falling curves and most rising ones were filed inactive; nearly all actives have a fitted effect of over 50% in size)
Procedure, shortened: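 Each well held 2,000 PGC/ERR cells, pre-incubated six hours (37 C, 5% CO2). Test substances in DMSO were added by pin tool and left for 18 h at 37 C before luciferase detection by One-Glo.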

[13] = qHTS assay to identify small molecule agonists of the estrogen related receptor signaling pathway with the pleiotropic PPARgamma coactivator (PGC) from Tox21 10K library (AID 1224842); note: nearly all actives have a fitted effect of over 15% in size
Procedure, shortened: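 Luminescence from One-Glo (30 min, room temperature) measured after PGC/ERR cells had 18 h at 37 C with pinned compound (23 nL in DMSO). Cells had been seeded at 2,000 per well and pre-incubated 6 h.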

[14] = molecular target: Nuclear receptor subfamily 1 group I member 3 (Homo sapiens) (UniProt Q14994); assay: qHTS assay to identify small molecule agonists of the constitutive androstane receptor (CAR) signaling pathway (AID 1224839);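 note: HepG2 cells stably carrying human CAR and a CYP2B6 luciferase reporter; series mostly up to about 92 µM; nearly all actives have a fitted effect of over 15% in size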
Procedure, shortened: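 Using human hepatoma HepG2 cells engineered with hCAR and a CYP2B6-2.2kb reporter, 15-concentration compound series were incubated 24 h alongside PK11195 at 0.75 uM final, with luminescence quantified afterwards.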
% is set by controls: 0 for no effect and ±100 for the full control effect.

CCC1(C)NC(=O)NC1=O (stereo unspecified)
inactive: Potency [1] | Potency [2] | outcome [3] | Potency [4] | Potency [5] | Potency [6] | Potency [7] | Potency [8] | Potency [9] | Potency [10]

CCOC(=O)NCCC[Si](OCC)(OCC)OCC
inactive: Potency [1] | Potency [2] | outcome [3] | Potency [4] | Potency [5] | Potency [6] | Potency [7] | Potency [8] | Potency [9] | Potency [11] | Potency [10] | Potency [12] | Potency [13]

CC(C)CC(=O)OCc1ccccc1
inactive: Potency [1] | Potency [2] | outcome [3] | Potency [4] | Potency [5] | Potency [6] | Potency [7] | Potency [8] | Potency [9] | Potency [14] | Potency [10]

COC(=O)N[C@H](C(=O)N[C@@H](Cc1ccccc1)[C@@H](O)CN(Cc1ccc(-c2ccccn2)cc1)NC(=O)[C@@H](NC(=O)OC)C(C)(C)C)C(C)(C)C
inactive: Potency [1] | Potency [2] | outcome [3] | Potency [4] | Potency [5] | Potency [6] | Potency [7] | Potency [8] | Potency [9] | Potency [10]

C[C@@H]1CN(c2c(F)c(F)c3c(=O)c(C(=O)O)cn(C4CC4)c3c2F)C[C@H](C)N1
inactive: activation [1] 6.08% [at 15.8 µM] | activity change, negative = cytotoxicity [2] 10.3% [at 15.8 µM] | activity change, negative = cytotoxicity [3] 3.44% [at 19 µM] | activity, negative = inhibition [4] 16.3% [at 19 µM] | Potency [5] | viability change, negative = cytotoxic [6] 2.27% [at 19 µM] | activity change, negative = inhibition [7] 4.05% [at 23.6 µM] | viability change, negative = cytotoxic [8] 4.91% [at 19 µM] | activity change, negative = cytotoxicity [9] 2.19% [at 19 µM] | viability change, negative = cytotoxic [10] 2.41% [at 19 µM] | activity, negative = inhibition [12] 20.9% [at 19 µM] | activation [13] 6.21% [at 19 µM]

OCCN1CCN(CCO)CC1
inactive: Potency [1] | Potency [2] | outcome [3] | Potency [4] | Potency [5] | Potency [6] | Potency [7] | Potency [8] | Potency [9] | Potency [14] | Potency [10]

NC(=O)NS(=O)(=O)c1ccc(Cl)cc1
inactive: Potency [1] | Potency [2] | outcome [3] | Potency [4] | Potency [5] | Potency [6] | Potency [7] | Potency [8] | Potency [9] | Potency [14] | Potency [10]

CC(C)OC(C)C
inactive: Potency [1] | Potency [2] | outcome [3] | Potency [4] | Potency [5] | Potency [6] | Potency [7] | Potency [8] | Potency [9] | Potency [11] | Potency [10] | Potency [12] | Potency [13]

FC(F)(F)c1ccccc1
inactive: Potency [1] | Potency [2] | outcome [3] | Potency [4] | Potency [5] | Potency [6] | Potency [7] | Potency [8] | Potency [9] | Potency [11] | Potency [10] | Potency [12] | Potency [13]

FC(F)(F)C(F)(F)C(F)(F)C(F)(F)C(F)(F)C(F)(F)C(F)(F)C(F)(F)Br
inactive: Potency [1] | Potency [2] | outcome [3] | Potency [4] | Potency [5] | Potency [6] | Potency [7] | Potency [8] | Potency [9] | Potency [11] | Potency [14] | Potency [10] | Potency [12] | Potency [13]

Cn1cnc2c(F)c(Nc3ccc(Br)cc3Cl)c(C(=O)NOCCO)cc21
inactive: Potency [1] | Potency [2] | outcome [3] | Potency [4] | Potency [5] | Potency [6] | Potency [7] | Potency [8] | Potency [9] | Potency [11] | Potency [14] | Potency [10] | Potency [12] | Potency [13]

CS(=O)(=O)c1ccc([C@@H](O)[C@@H](CF)NC(=O)C(Cl)Cl)cc1
inactive: Potency [1] | Potency [2] | outcome [3] | Potency [4] | Potency [5] | Potency [6] | Potency [7] | Potency [8] | Potency [9] | Potency [14] | Potency [10]

C[C@@H]1CN(c2c(F)c(N)c3c(=O)c(C(=O)O)cn(C4CC4)c3c2F)C[C@H](C)N1
inactive: activation [1] 12.8% [at 15.8 µM] | activity change, negative = cytotoxicity [2] 8.39% [at 15.8 µM] | activity change, negative = cytotoxicity [3] 2.38% [at 19 µM] | activity, negative = inhibition [4] 6.27% [at 19 µM] | Potency [5] | viability change, negative = cytotoxic [6] -1.89% [at 19 µM] | activity change, negative = inhibition [7] 0.766% [at 23.6 µM] | viability change, negative = cytotoxic [8] -2.59% [at 19 µM] | activity change, negative = cytotoxicity [9] 0.653% [at 19 µM] | viability change, negative = cytotoxic [10] -4.64% [at 19 µM]

CCOC(=O)[C@H](CCc1ccccc1)N[C@@H](C)C(=O)N1Cc2cc(OC)c(OC)cc2C[C@H]1C(=O)O
inactive: Potency [1] | Potency [2] | outcome [3] | Potency [4] | Potency [5] | Potency [6] | Potency [7] | Potency [8] | Potency [9] | Potency [10]

OCCN(CCO)CCN(CCO)CCO
inactive: Potency [1] | Potency [2] | outcome [3] | Potency [4] | Potency [5] | Potency [6] | Potency [7] | Potency [8] | Potency [9] | Potency [11] | Potency [10] | Potency [12] | Potency [13]

CC(=O)OC(C)OC(C)=O
inactive: Potency [2] | outcome [3] | Potency [4] | Potency [5] | Potency [6] | Potency [7] | Potency [8] | Potency [9] | Potency [11] | Potency [10]
active: Potency [1] 2010 nM

CN1CCN(c2c(F)cc3c(=O)c(C(=O)O)cn(CCF)c3c2F)CC1
inactive: Potency [1] | Potency [2] | outcome [3] | Potency [4] | Potency [5] | Potency [6] | Potency [7] | Potency [8] | Potency [9] | Potency [10]

CC(C)(C)C1CCCCC1=O (stereo unspecified)
inactive: Potency [1] | Potency [2] | outcome [3] | Potency [4] | Potency [5] | Potency [6] | Potency [7] | Potency [8] | Potency [9] | Potency [11] | Potency [10]

CCN(CC)C(=O)N(CC)CC
inactive: Potency [1] | Potency [2] | outcome [3] | Potency [4] | Potency [5] | Potency [6] | Potency [7] | Potency [8] | Potency [9] | Potency [10]

COC(=O)/C=C(/C)N
inactive: Potency [1] | Potency [2] | outcome [3] | Potency [4] | Potency [5] | Potency [6] | Potency [7] | Potency [8] | Potency [9] | Potency [11] | Potency [14] | Potency [12] | Potency [13]
